Drawing on PubChem BioAssay (NCI), this text covers growth for eight molecules.

Compounds without any hit were thinned out: in the full panel of roughly 83,000, 20% have a hit.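 96-well plates, one dose, 48 hours. Percent growth reported; active if below 10.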 Values without a mark were called inactive. Calls of active or inactive are those of the source.

Among the test systems are NCI-H23 lung; NCI-H226 lung; NCI-H322M lung; HOP-62 NSCLC; NCI-H460 lung; HOP-92 NSCLC; NCI-H522 lung; A549/ATCC NSCLC; 786-0 renal; COLO 205 colon; DU-145 prostate; K-562 leukemia; MALME-3M melanoma; MDA-MB-231 breast; RXF 393 renal; SF-268 CNS; SF-295 CNS; SF-539 CNS; M14 melanoma; UACC-257 melanoma.
What all share (test): NCI-60 one-dose screen, 48 h (100 = growth as untreated, 0 = no growth, -100 = all killed)
Holding throughout (settings): 10 µM unless noted

Regarding `COc1cccc(-c2nn(-c3ccccc3)cc2-c2ccnc(NCCCO)c2)c1`, the growth was 51.5% with NCI-H23 lung; 69.2% in the experiment with NCI-H226 lung; 66% in the experiment with NCI-H322M lung; 27.1% in the experiment on HOP-62 NSCLC; 18.4% with NCI-H460 lung; 41.8% with HOP-92 NSCLC. Further, the growth is 18% in the experiment on NCI-H522 lung; 35.1% with A549/ATCC NSCLC; 48.7% in the experiment with 786-0 renal; 11.2% in the experiment with COLO 205 colon; 63.8% in the experiment with DU-145 prostate; 8.63% (active) in the experiment with K-562 leukemia. Moreover, the growth was 51.4% in the experiment on MALME-3M melanoma; 38.4% in the experiment with MDA-MB-231 breast; 47.6% in the experiment with RXF 393 renal; 53.7% with SF-268 CNS; 27.1% in the experiment on SF-295 CNS; 33.5% with SF-539 CNS. Moreover, the growth in the experiment with M14 melanoma is 12.8%.
On to `Cc1[c-]onc1C.Cc1[c-]onc1C.[Ag].[Ag].[NH-]S(=O)(=O)c1ccc(N=Nc2cc(N=Nc3ccc(S([NH-])(=O)=O)cc3)c3c(NC(=O)C(Cl)Cl)cccc3c2OC(=O)C(Cl)Cl)cc1`, for which the growth is 94.8% with NCI-H23 lung; 94.8% with NCI-H226 lung; 96% in the experiment on NCI-H322M lung; 84.7% in the experiment with HOP-62 NSCLC; 57.3% in the experiment on NCI-H460 lung; 6.01% (active) in the experiment with HOP-92 NSCLC. Besides, the growth in the experiment on NCI-H522 lung is -85.7% (active); with A549/ATCC NSCLC, 80.5%; with 786-0 renal, 104%; with COLO 205 colon, -46.9% (active); in the experiment on DU-145 prostate it was 70.5%; with K-562 leukemia, 59.7%. The growth with MALME-3M melanoma was 7.7% (active); in the experiment with MDA-MB-231 breast, 45.8%; with RXF 393 renal, 89.2%; with SF-268 CNS, 84.5%; in the experiment with SF-539 CNS it was 92.8%; in the experiment with UACC-257 melanoma it was 78.5%. The growth in the experiment on M14 melanoma was 103%.
For the molecule `COc1cccc(-c2nn(-c3ccccc3)cc2-c2ccnc(NCCCNS(=O)(=O)c3cccc(F)c3)c2)c1`, the growth in the experiment with NCI-H23 lung was 30.2%; in the experiment on NCI-H226 lung, 21.7%; in the experiment with NCI-H322M lung it was 53.9%; in the experiment with HOP-62 NSCLC, 54.1%; in the experiment on NCI-H460 lung, 24.5%; in the experiment with HOP-92 NSCLC it was 6.39% (active). Also, the growth was 9.36% (active) in the experiment with NCI-H522 lung; 27.4% in the experiment on A549/ATCC NSCLC; 31.6% in the experiment with 786-0 renal; 11.9% in the experiment with COLO 205 colon; 53.6% with DU-145 prostate; 6.28% (active) with K-562 leukemia. Also, the growth in the experiment on MALME-3M melanoma is 35.1%; in the experiment with MDA-MB-231 breast, 5.9% (active); in the experiment with RXF 393 renal, 15.8%; with SF-268 CNS, 46.8%; in the experiment on SF-295 CNS, 7.99% (active); with SF-539 CNS, 51.9%. The growth in the experiment with M14 melanoma was 21%.
Regarding `Cc1cc(Nc2ccc(F)cc2)nc(N2CCN(c3ccnc4cc(Cl)ccc34)CC2)n1`, the growth with NCI-H23 lung was 28.9%; in the experiment on NCI-H226 lung, 57.5%; in the experiment on NCI-H322M lung, 46.8%; with HOP-62 NSCLC, 59.8%; in the experiment with NCI-H460 lung it was 11.6%; in the experiment with HOP-92 NSCLC it was -7.85% (active). The growth in the experiment with NCI-H522 lung is 17.4%; in the experiment on A549/ATCC NSCLC, 29.8%; in the experiment with 786-0 renal it was 23.5%; in the experiment with COLO 205 colon, -68% (active); in the experiment on DU-145 prostate, 35%; in the experiment on K-562 leukemia, 6.26% (active). In addition, the growth was 12.7% in the experiment with MALME-3M melanoma; 37.9% with MDA-MB-231 breast; 38.9% in the experiment on RXF 393 renal; 36.2% in the experiment with SF-268 CNS; 14% with SF-539 CNS; 38.3% with UACC-257 melanoma. Further, the growth in the experiment on M14 melanoma was 12.9%.
On to `COc1cc2c(cc1OC)C(=O)/C(=C/c1cc(-c3ccc4c(c3)OCO4)n[nH]1)C2`, for which the growth in the experiment on NCI-H23 lung is 22.4%; in the experiment with NCI-H226 lung, 47.1%; in the experiment on NCI-H322M lung, -5.69% (active); in the experiment with HOP-62 NSCLC, -52.5% (active); in the experiment on NCI-H460 lung, -82.2% (active); in the experiment on HOP-92 NSCLC, -4.09% (active). In addition, the growth in the experiment on NCI-H522 lung is -63.6% (active); in the experiment on A549/ATCC NSCLC, 27.8%; with 786-0 renal, -89.8% (active); in the experiment with COLO 205 colon, 7.58% (active); in the experiment with DU-145 prostate, 1.19% (active); with K-562 leukemia it was -41.5% (active). The growth is 43.7% with MALME-3M melanoma; 24.6% in the experiment with MDA-MB-231 breast; -39.8% (active) in the experiment on RXF 393 renal; -53.4% (active) with SF-268 CNS; -80.9% (active) in the experiment on SF-539 CNS; 77.1% in the experiment on UACC-257 melanoma. In addition, the growth with M14 melanoma was 5.68% (active).
`COC(=O)[C@]12CC[C@@H](C)[C@H](C)[C@@H]1C1=CC[C@@H]3[C@@]4(C)C=C(O)C(=O)C(C)=C4CC[C@@]3(C)[C@]1(C)CC2`: the growth was 22.1% with NCI-H23 lung; 22.4% in the experiment with NCI-H226 lung; 82.6% in the experiment on NCI-H322M lung; 56.4% in the experiment with HOP-62 NSCLC; 46.8% in the experiment on NCI-H460 lung; 26.4% in the experiment with HOP-92 NSCLC. The growth is -14.1% (active) in the experiment with NCI-H522 lung; 39.5% in the experiment with A549/ATCC NSCLC; 68% in the experiment on 786-0 renal; 37.1% with COLO 205 colon; 54.4% in the experiment with DU-145 prostate; 19.3% in the experiment on K-562 leukemia. The growth with MALME-3M melanoma is 86.2%; with MDA-MB-231 breast, 5.7% (active); in the experiment on RXF 393 renal, 27.6%; in the experiment with SF-268 CNS it was 60%; with SF-295 CNS it was 34.7%; in the experiment on SF-539 CNS it was 32.3%. Further, in the experiment with M14 melanoma, the growth is 24.9%.
Take `O=c1c2sc3ncc(Br)cc3c2ncn1-c1cccc(Cl)c1`: the growth in the experiment with NCI-H23 lung was 87.4%; in the experiment with NCI-H226 lung it was 87.3%; in the experiment on NCI-H322M lung, 48.2%; with HOP-62 NSCLC it was 60.3%; with NCI-H460 lung it was 24.9%; in the experiment on HOP-92 NSCLC it was 72.7%. The growth in the experiment on NCI-H522 lung is 82.8%; with A549/ATCC NSCLC it was 43%; in the experiment on 786-0 renal it was 89%; in the experiment with COLO 205 colon, 86.3%; in the experiment on DU-145 prostate, 53.3%; with K-562 leukemia, 81.9%. The growth with MALME-3M melanoma was 52.5%; in the experiment on MDA-MB-231 breast, 49.5%; in the experiment with RXF 393 renal, 73.6%; with SF-268 CNS it was 64.1%; in the experiment with SF-539 CNS, 81.4%; with UACC-257 melanoma, 88.4%. Besides, the growth in the experiment with M14 melanoma is 76%.
`COC(=O)[C@]12CC[C@@H](C)[C@H](C)[C@@H]1C1=CC[C@@H]3[C@@]4(C)C[C@@H](OC(C)=O)[C@H](OC(C)=O)[C@@](C)(COC(C)=O)[C@@H]4[C@H](O)C[C@@]3(C)[C@]1(C)CC2`: the growth with NCI-H23 lung was 17.5%; in the experiment on NCI-H226 lung it was 2.17% (active); with NCI-H322M lung it was 34.6%; in the experiment with HOP-62 NSCLC, 15.6%; in the experiment on NCI-H460 lung, 4.06% (active); in the experiment with HOP-92 NSCLC, 31.2%. The growth is -2.94% (active) in the experiment with NCI-H522 lung; 7.91% (active) with A549/ATCC NSCLC; 15% in the experiment on 786-0 renal; -76% (active) with COLO 205 colon; 20.3% in the experiment on DU-145 prostate; 8.42% (active) in the experiment on K-562 leukemia. Also, the growth in the experiment on MALME-3M melanoma was 5.25% (active); with MDA-MB-231 breast it was 18.1%; with RXF 393 renal, -22.1% (active); with SF-268 CNS, 23.4%; in the experiment on SF-295 CNS it was 7.96% (active); in the experiment with SF-539 CNS, 15.4%. The growth in the experiment on M14 melanoma is 14.2%.
